Consider one molecule from the supplement of paper PMC11732987, “Enantioselective OTUD7B fragment discovery through chemoproteomics screening and high-throughput optimisation” (Communications Chemistry, 2025).

A number with no mark means an inactive call.

Common to all, as to assay: log2 ratio of Biotin-Ahx-Ub-VS probe labelling (fragment/DMSO); higher = less target engagement (more negative = stronger competition), active = hit call of the paper (q ≤ 0.05, log2 ratio ≤ -1)
What all share (details): compound concentration: 200 uM; treatment time: 3 h

For one experiment, the target named is T1, OTUD6B (UniProt Q8N6M0).
T1 sequence (whole entry): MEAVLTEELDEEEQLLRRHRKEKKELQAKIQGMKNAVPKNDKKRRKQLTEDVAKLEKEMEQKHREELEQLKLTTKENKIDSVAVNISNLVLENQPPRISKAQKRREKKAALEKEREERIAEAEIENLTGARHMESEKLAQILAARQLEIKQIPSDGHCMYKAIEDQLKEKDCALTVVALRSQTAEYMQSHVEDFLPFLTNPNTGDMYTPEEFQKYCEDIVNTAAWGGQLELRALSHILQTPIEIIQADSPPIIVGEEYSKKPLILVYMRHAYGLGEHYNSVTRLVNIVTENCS
The method in brief: (§1)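 Global-median-normalised Spectronaut label-free quantities were compared by unpaired t-test, and values are average log2 ratios of fragment over vehicle. Only proteins with ≥2 unique peptides were used. HEK293T lysate (495 µg per sample) was treated in triplicate with fragment at 200 µM or vehicle for 3 h and then with Biotin-Ahx-Ub-VS at 0.5 µM final for 1 h. Labelled DUBs were then NeutrAvidin-enriched, digested with LysC and trypsin, and run by diaPASEF LC-MS/MS.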

A further experiment deals with T2, OTUD7B (UniProt Q6GQQ9).
T2 sequence (whole entry): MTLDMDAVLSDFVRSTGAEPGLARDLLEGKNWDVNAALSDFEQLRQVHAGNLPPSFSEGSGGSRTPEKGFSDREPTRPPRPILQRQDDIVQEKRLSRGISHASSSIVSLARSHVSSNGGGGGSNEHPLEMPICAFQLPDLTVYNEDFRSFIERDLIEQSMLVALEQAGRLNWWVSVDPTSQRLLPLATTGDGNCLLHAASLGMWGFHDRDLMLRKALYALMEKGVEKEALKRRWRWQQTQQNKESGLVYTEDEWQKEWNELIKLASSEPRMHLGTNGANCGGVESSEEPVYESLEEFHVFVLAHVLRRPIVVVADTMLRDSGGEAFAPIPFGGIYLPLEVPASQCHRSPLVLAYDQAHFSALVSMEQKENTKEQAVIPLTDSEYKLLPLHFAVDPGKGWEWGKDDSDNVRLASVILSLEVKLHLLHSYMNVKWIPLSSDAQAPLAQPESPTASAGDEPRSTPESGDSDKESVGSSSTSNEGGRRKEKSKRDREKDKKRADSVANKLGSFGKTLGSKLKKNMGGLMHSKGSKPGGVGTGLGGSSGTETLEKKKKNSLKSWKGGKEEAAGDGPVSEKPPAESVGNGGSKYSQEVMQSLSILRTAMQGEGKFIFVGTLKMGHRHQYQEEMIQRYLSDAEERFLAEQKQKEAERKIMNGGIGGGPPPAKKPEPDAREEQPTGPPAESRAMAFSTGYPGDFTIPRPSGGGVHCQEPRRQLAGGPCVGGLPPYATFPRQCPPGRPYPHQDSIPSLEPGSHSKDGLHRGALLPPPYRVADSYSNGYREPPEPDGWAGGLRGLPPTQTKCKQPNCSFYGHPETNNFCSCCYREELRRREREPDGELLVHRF
The method, boiled down:
as §1

In a further experiment the target is PRPF8 (UniProt Q6P2Q9). The method in brief:
as §1

The next experiment has as its target T3, PSMD7 (UniProt P51665).
T3 sequence (whole entry): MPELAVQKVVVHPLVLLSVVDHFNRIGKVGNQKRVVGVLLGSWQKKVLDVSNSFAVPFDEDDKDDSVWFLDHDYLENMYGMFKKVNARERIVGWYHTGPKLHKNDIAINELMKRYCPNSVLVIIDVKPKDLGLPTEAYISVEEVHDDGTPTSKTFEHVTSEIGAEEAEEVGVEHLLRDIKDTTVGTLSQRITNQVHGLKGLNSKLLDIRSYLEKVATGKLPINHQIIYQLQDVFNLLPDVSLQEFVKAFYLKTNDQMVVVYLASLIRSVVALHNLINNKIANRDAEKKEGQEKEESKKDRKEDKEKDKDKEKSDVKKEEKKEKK
The method, boiled down: as §1

The next experiment addresses UCHL1 (UniProt P09936). The method in brief:
as §1

Another experiment deals with T4, UCHL3 (UniProt P15374).
T4 sequence (whole entry): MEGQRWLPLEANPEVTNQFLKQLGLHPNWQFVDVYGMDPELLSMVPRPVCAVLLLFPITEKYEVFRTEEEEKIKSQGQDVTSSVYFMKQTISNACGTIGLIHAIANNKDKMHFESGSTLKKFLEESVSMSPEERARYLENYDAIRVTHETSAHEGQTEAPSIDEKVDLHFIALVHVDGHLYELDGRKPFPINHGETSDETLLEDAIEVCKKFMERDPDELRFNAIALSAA
The method in brief:
as §1

In the next experiment the target is T5, UCHL5 (UniProt Q9Y5K5).
T5 sequence (whole entry): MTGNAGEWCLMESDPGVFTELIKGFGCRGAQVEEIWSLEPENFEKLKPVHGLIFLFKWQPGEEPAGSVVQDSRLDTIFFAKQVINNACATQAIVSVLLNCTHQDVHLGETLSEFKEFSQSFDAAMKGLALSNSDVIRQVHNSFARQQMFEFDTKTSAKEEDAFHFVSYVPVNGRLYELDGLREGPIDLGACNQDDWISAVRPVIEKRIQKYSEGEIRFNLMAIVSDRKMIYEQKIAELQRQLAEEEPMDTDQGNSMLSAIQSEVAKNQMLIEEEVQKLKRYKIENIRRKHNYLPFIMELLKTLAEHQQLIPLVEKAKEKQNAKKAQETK
The method in brief: as §1

In a further experiment the target is USP10 (UniProt Q14694). The method, boiled down: as §1
The target of the next experiment is T6, USP15 (UniProt Q9Y4E8).
T6 sequence (whole entry): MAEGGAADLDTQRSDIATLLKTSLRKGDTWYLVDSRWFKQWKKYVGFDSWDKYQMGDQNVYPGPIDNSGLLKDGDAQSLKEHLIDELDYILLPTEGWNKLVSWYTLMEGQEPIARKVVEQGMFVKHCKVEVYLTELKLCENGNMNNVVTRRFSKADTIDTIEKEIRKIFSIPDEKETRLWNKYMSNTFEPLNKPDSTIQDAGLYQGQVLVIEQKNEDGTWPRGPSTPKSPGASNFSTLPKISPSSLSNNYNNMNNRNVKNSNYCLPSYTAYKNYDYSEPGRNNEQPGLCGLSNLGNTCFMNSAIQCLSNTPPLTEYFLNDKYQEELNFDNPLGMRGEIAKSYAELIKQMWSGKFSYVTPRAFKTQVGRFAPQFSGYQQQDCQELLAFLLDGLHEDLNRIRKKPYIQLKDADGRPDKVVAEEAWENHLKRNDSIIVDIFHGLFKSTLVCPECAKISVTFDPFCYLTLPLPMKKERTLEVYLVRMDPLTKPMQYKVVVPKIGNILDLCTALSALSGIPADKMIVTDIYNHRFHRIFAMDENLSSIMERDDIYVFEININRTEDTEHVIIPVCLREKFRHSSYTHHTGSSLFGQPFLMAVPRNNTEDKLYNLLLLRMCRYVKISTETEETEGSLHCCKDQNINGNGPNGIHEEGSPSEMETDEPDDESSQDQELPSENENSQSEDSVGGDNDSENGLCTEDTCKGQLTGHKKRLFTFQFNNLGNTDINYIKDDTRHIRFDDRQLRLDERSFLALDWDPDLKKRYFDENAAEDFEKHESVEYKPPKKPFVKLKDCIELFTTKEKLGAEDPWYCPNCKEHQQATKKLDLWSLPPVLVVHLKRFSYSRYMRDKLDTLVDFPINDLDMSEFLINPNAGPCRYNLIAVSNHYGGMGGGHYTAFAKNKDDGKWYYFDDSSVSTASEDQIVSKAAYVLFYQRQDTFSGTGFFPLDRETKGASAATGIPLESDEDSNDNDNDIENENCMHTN
The method, boiled down: as §1

UCHL1, sequence (P09936 whole entry, looked up): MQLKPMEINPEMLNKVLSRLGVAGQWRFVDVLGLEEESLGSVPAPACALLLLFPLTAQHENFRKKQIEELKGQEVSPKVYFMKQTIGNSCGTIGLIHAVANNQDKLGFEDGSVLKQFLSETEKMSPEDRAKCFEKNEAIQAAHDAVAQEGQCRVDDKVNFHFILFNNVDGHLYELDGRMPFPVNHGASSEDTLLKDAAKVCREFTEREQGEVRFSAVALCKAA
USP10, sequence (Q14694 whole entry): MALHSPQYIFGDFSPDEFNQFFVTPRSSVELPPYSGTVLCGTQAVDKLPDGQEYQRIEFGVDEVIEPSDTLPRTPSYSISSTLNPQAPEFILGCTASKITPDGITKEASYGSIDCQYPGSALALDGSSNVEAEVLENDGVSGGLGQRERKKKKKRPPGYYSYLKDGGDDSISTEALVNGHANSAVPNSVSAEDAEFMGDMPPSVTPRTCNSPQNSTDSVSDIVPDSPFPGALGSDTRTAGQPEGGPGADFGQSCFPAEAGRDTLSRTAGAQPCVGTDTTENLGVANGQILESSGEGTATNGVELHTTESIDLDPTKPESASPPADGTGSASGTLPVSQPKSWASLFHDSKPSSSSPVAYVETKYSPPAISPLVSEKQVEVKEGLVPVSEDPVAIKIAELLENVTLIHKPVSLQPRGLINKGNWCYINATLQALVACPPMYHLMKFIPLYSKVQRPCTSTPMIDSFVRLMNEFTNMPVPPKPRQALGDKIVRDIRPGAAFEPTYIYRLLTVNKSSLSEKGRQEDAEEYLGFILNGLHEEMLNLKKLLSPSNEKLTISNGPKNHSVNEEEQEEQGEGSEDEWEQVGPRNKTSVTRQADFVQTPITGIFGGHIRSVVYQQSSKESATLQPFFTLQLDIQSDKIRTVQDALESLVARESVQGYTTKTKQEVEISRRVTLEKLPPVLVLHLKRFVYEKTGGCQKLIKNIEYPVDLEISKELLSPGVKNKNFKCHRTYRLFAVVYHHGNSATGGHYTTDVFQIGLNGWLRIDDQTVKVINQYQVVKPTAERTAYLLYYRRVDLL

As to `Cc1nc(CC2CCN(C(=O)CCl)CC2)no1`, the “log2 ratio of Biotin-Ahx-Ub-VS probe labelling” value is -0.781 in the experiment with OTUD6B; -0.652 in the experiment with OTUD7B; -0.314 in the experiment with PRPF8; 0.0562 with PSMD7; -1.96 (active) with UCHL1; -0.269 with UCHL3. The figures for the “log2 ratio of Biotin-Ahx-Ub-VS probe labelling” value with UCHL5, with USP10 and with USP15 were -0.792, -0.321 and -0.77, respectively.
